# According to the supplement of paper PMC9023506:
# Counter-ions that a name gives are not always drawn.
# Tested on: Danio rerio larvae (5 dpf)
# Experiment: optomotor response to fast red moving lines, difference vs DMSO (percentage points (treated minus DMSO)); higher = more of the behaviour than the DMSO vehicle control
# Conditions: 10 µM; exposure time: 3 h pre-incubation + 3 h imaging
# Experimental: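 5-dpf wild-type zebrafish larvae were imaged in 96-well plates. They were treated with 190 Tocris FDA-approved drugs at 10 µM (1 µl/ml DMSO) for 3 h before and 3 h during imaging at 28.5 °C, 48 larvae per drug. Automated image analysis gave % time moving and optomotor responses. Values are drug group mean minus DMSO vehicle mean (n=844), in percentage points, for 10 behaviours.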
row,Structure (SMILES),optomotor response
1,CN1C[C@H](C(=O)N[C@]2(C)O[C@@]3(O)[C@@H]4CCCN4C(=O)[C@H](Cc4ccccc4)N3C2=O)C[C@@H]2c3cccc4[nH]cc(c34)C[C@H]21 [Dihydroergotamine mesylate],2.2
2,COc1ccc(C(CN(C)C)C2(O)CCCCC2)cc1 (stereo unspecified) [Venlafaxine hydrochloride],7.81
3,CC[C@@H](C(N)=O)N1CCCC1=O [Levetiracetam],-4.73
4,CCN(C)C(=O)Oc1cccc([C@H](C)N(C)C)c1 [Rivastigmine tartrate],-8.58
5,CC(O)(CS(=O)(=O)c1ccc(F)cc1)C(=O)Nc1ccc(C#N)c(C(F)(F)F)c1 (stereo unspecified) [Bicalutamide],-2.63
6,C=CCN1C[C@H](C(=O)N(CCCN(C)C)C(=O)NCC)C[C@@H]2c3cccc4[nH]cc(c34)C[C@H]21 [Cabergoline],-23.2
7,N[C@@H]1C[C@H]1c1ccccc1 [Tranylcypromine hydrochloride],11.9
8,CC(C)C[C@H]1C(=O)N2CCC[C@H]2[C@]2(O)O[C@](NC(=O)[C@@H]3C=C4c5cccc6[nH]c(Br)c(c56)C[C@H]4N(C)C3)(C(C)C)C(=O)N12 [Bromocriptine mesylate],-41.6
9,COc1cc2c(cc1OC)C1CC(=O)C(CC(C)C)CN1CC2 (stereo unspecified) [Tetrabenazine],-22.5
10,O=c1[nH]c2ccccc2n1C1CCN(CCCC(c2ccc(F)cc2)c2ccc(F)cc2)CC1 [Pimozide],-34.3
11,C=C1C[C@@H]2[C@H](CC[C@]3(C)C(=O)CC[C@@H]23)[C@@]2(C)C=CC(=O)C=C12 [Exemestane],5.64
